About 83,000 compounds went through this panel and 20% of them were active in at least one assay; those are over-represented in the sample as a whole.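 A percent growth of 40 corresponds to 60% growth inhibition; 0 means no net growth; -100 means all cells died. Active threshold: below 10.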 Values without a mark were called inactive. Activity calls are given as the source filed them.

For this experiment, the system named is HS 578T breast. Kind of experiment: NCI-60 one-dose screen, 48 h (100 = growth as untreated, 0 = no growth, -100 = all killed). To be noted: 10 µM unless noted. The method, then:
Growth inhibition of the HS 578T human tumor cell line is measured as a screen for anti-cancer activity. Cells are grown in 96 well plates and exposed to the test compound for 48 hours. Compounds are tested at a single concentration, which is 10^-5 M for most compounds. The reported endpoint is percent growth (GI% or GIPRCNT), where numbers from 0 - 100% represent growth inhibition, and numbers from -100% - 0 represent cell death. For example, a value of 40 represents 60% growth inhibition. A value of 0 means no net growth occurred over the course of the experiment. A value of -40 indicates 40% of cells at the beginning of the experiment died by the end of the experiment. A value of -100 means all cells are dead at the end of the experiment.
NCI-60 Human Tumor Cell Lines Screen was performed using the standard one-dose NCI protocol, which is described in more detail at https://dtp.cancer.gov/discovery_development/nci-60/default.htm.
Compounds with GIPRCNT values below 10 were considered active. Activity score was based on GIPRCNT using the following formula: […]
Score is 0 for GIPRCNT values of 100 or above, 50 for GIPRCNT values of 0, and 100 for GIPRCNT values of -100.
With `O=C(CSc1nnc(-c2ccc(Cl)c(Cl)c2)n1-c1ccccc1)Nc1ccc(C(=O)/C=C/c2ccc(Cl)cc2)cc1`, the growth is 90.7%. On to `CCOC(=O)c1ccc2c(c1)[n+](=O)c(C(C)=O)c(C(F)(F)F)n2[O-]`, for which the growth was -23.9% (active).

With `Cc1ccc(-c2nc(C#N)c(S(=O)(=O)n3nc(C)cc3N)o2)cc1`, the growth is 103%. In the case of `COc1c(O[C@@H]2OC(CO)[C@H](O)[C@H](O)C2O)cc2oc3cc(O)c(CC=C(C)C)c(O)c3c(=O)c2c1CC=C(C)C` (stereo not given in full), the growth was 96.2%.

In the case of `CCCCCCCCNc1ncnc2c1ncn2Cc1nnc2c3ccccc3c(Cl)nn12`, the growth was 54.3%. The figure for `Cc1c(-c2cnc3ccc(Cl)cc3c2C(=O)O)nnn1-c1ccc(Cl)cc1` is 109%. The figure for `C#Cc1ccc(NC(=O)Cc2ccc(/C=C/C(=O)c3nccn3C)cc2)cc1` is 35.7%. The figure for `Nc1ncnc2c1N=C(c1ccc([N+](=O)[O-])cc1)CC(c1ccc3c(c1)OCO3)N2` (stereo not given) is 80.7%; for `O=C(Nc1ccccc1C(F)(F)F)C1=NCCCCN1` it is 99.8%. Regarding `Nc1nc(Nc2ccc([N+](=O)[O-])cc2O)nc(C(Cl)(Cl)Cl)n1`, the growth was 84.3%. Consider `CN(C)c1ccc(Cc2cc(-c3ccccc3)nn(C/C(=N/O)c3ccccc3)c2=O)cc1`, for which the growth is 83.1%. For `C=C(CNCCc1ccc(O)cc1)[C@@H]1CC[C@]2(CO)CC[C@]3(C)[C@H](CC[C@@H]4[C@@]5(C)CCC(N)C(C)(C)[C@@H]5CC[C@]43C)[C@@H]12` (stereo not given in full), the growth is -66% (active).

Regarding `CCCCC1=C(Br)C(=O)c2ncccc2C1=O`, the growth is 104%. The figure for `c1ccc2c(-c3cnn4cc(-c5ccc(N6CCNCC6)cc5)cnc34)ccnc2c1` is -68.7% (active). As for `Nc1ncc(-c2ccc3ncnc(N4CCc5cc(F)c(Cl)cc54)c3c2)cn1`, the growth is 13.2%. Take `CC(C)n1cc(C2=C(c3cccc4ccccc34)C(=O)NC2=O)c2cc(Br)ccc21`: the growth was 45.8%.

As to `CN1CCN(Cc2ccc(NC(=O)c3cncc(C#Cc4c(N)ncc5cc(F)ccc45)c3)cc2C(F)(F)F)CC1`, the growth was 31.8%. As for `CN1CCN(Cn2nc(-c3cc(Cl)cc(Cl)c3Cl)oc2=S)CC1`, the growth was 91.2%. The figure for `CCN(CC)c1ccc(/C=N/NC(=O)c2ccccc2Nc2ccnc(C(F)(F)F)c2)c(O)c1` is 61.1%. For the compound `CNC(=O)c1cc(Oc2ccc3nc(NC(=O)NC(C)C)sc3c2)ccn1`, the growth is 74.6%. Take `CNC(=O)c1cc(Oc2cccc3nc(NC(=O)Nc4ccc(F)cc4F)ccc23)ccn1`: the growth is 5.37% (active). As for `Cc1nc2cccc(NCc3ccc(C(=O)NO)cc3)c2c(=O)n1-c1ccccc1`, the growth was 56.8%. Consider `COc1ccc(CNc2ccc3nc(CCC4CCCCC4)[nH]c3c2)cc1`, for which the growth is 79.7%. As for `Cn1cc(-c2nc(-c3c[nH]c4c(Cl)nccc34)cs2)c2ccccc21`, the growth is 108%.

Take `CN(C)CCCN(CCC1CCCCC1)CCC1CCCCC1`: the growth is 58.1%. For `COc1nc2ccccc2cc1/C=[N+](\[O-])c1ccccc1` the value was 81.5%; for `COc1ccc2c(c1)c(-c1nc(-c3cn(C)c4ccncc34)cs1)cn2C`, 104%; for `CCOC(=O)c1c(C)c2c(n1Cc1ccccc1)CSc1cc(C#N)c(=O)[nH]c1-2`, 51.9% [100 µM].

On to `CCCCCCCCCCCCCC[n+]1ccc2c(C)c3c(c(C)c2c1)c1cc(O)ccc1n3CC`, for which the growth was -41.3% (active). As for `O=c1c2cccc3c(N4CCOCC4)ccc(c32)c2nc3ccccc3n12`, the growth was 40.2%.

Consider `O=c1cc(-c2nccc3c2[nH]c2ccccc23)c2cc(Cl)ccc2o1`, for which the growth is 37.3%. `O=c1ccc2nc(-c3ccccc3)nn(-c3ccccn3)c-2c1`: the growth is 101%. As for `COC(=O)c1nc(-c2ccccc2)oc1S(=O)(=O)N1CCN(c2ccc(OC)cc2)CC1`, the growth was 89.2%. For `Oc1cccc(-c2nc(-c3n[nH]c(=S)n3-c3ccccc3)cc3c2[nH]c2ccccc23)c1`, the growth was 35.1%.

For the compound `Cc1ccc(S(=O)(=O)N(CCC(=O)O)c2ccccc2)cc1`, the growth is 121%.

As to `C=CCn1c(SCC(=O)Nc2ccc(C(=O)/C=C/c3ccc(Cl)cc3)cc2)nnc1-c1ccc(Cl)c(Cl)c1`, the growth is 90.8%.

As to `Cc1cc2c(C(C)C)c(O)c(O)c(/C=N/O)c2c(O)c1-c1c(C)cc2c(C(C)C)c(O)c(O)c(/C=N/O)c2c1O`, the growth is 41.9%.

Consider `Cc1oc2ccc(O)c(CN3CCCCCC3)c2c1C(=O)Nc1ccc(C(F)(F)F)cc1`, for which the growth was 65.5%. For `CCN(CC)CCCNc1cc(OC)cc2cccnc12` the value was 109%; for `COc1ccccc1-c1nc2ccc3[nH]ncc3c2c2c1CCCC2`, 44.8%.

The record behind these values is PubChem BioAssay (NCI).
